The source of these data is PubChem BioAssay AID624267 (The Scripps Research Institute Molecular Screening Center, 2012).

Hit rate of the full screen: of about 360,000 compounds, about 1,400 (0.39%) were called active. What follows is part of a selection rich in actives, with near analogues and random picks from the rest. Unmarked numbers belong to inactive results. Cut-off read from the data, not from the text of the source: active = inhibition above about 21%; inactive = the rest.

Sequence of Receptor-interacting serine/threonine-protein kinase 2 (Homo sapiens) (O43353 whole entry, looked up): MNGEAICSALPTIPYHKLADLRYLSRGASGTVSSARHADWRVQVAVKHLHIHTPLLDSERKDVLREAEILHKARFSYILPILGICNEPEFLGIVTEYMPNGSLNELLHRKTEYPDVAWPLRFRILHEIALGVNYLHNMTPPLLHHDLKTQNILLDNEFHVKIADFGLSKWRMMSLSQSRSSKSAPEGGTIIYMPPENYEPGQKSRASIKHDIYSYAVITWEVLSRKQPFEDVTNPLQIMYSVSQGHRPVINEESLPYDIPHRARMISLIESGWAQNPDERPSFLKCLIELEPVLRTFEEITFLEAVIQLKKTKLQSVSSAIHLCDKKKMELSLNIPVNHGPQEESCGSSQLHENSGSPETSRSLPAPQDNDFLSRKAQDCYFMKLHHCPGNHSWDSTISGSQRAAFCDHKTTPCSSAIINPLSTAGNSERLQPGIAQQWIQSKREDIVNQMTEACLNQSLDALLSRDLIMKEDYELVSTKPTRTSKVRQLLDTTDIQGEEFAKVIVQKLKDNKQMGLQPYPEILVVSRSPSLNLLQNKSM

This assay addresses Receptor-interacting serine/threonine-protein kinase 2 (Homo sapiens) (UniProt O43353). As to the kind of experiment: NOD2-RIPK2 binding disruptors in cells, primary screen, fluorescence, CHO cells, BLA complementation (AID 624267).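 Note: 0% = vehicle only and 100% = reference blocker.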 The note with it: CHO BLA complementation NOD2-RIPK2, CCF4 ratio; at 4.98 µM; stronger effect = higher value.
What is called inhibition is the drop in the measured response relative to a control, in per cent. As for `COc1ccccc1Oc1ccc(N2CC(C(=O)OCC(=O)c3ccc(F)cc3)CC2=O)cc1` (configuration not stated), the inhibition is -13.1%.
For the compound `O=C1CC(C(F)(F)C(F)(F)C(F)(F)C(F)(F)F)=Nc2ccccc2N1`, the inhibition is 24.9% (active).
Take `Cc1ccccc1OCCOc1ccc([N+](=O)[O-])cc1/C=N/n1cnnc1`: the inhibition was 7.18%.
With `Cc1cccc(COc2ccccc2/C=N/Nc2ccc([N+](=O)[O-])cc2)c1`, the inhibition is 31.1% (active).
For `CC(=O)N1c2ccccc2N(Cc2ccc([N+](=O)[O-])cc2)C(=O)C1(C)C`, the inhibition is -3.82%.
Take `NC(=O)COc1ccccc1C(=O)NC12CC3CC(CC(C3)C1)C2`: the inhibition was 2.45%.
Turning to `CCOc1ccc(C2=CC(c3ccccc3)n3ncnc3N2)cc1` (configuration not stated), the inhibition was 42.2% (active).
With `CCn1cc(C(=O)NCC2COc3ccccc3O2)c2cc(OC)c(OC)cc2c1=O` (configuration not stated), the inhibition was -5.84%.
On to `COc1ccc(OC)c(CN2C(=O)CCC2(C)C(=O)NC2CCCCCC2)c1` (configuration not stated), for which the inhibition was -0.24%.
On to `Cc1ncoc1C(=O)N1CCCC(C(=O)c2ccc3c4c(cccc24)CC3)C1` (configuration not stated), for which the inhibition is 1.4%.
Consider `O=[N+]([O-])c1ccc(N2CCN(c3ccc(O)cc3)CC2)c(Cl)c1`, for which the inhibition was -4.55%.
Then `O=C(CN1C(=O)NC2(CCCCC2)C1=O)N1CCN(C(=O)c2cccs2)CC1`, with -8.73%.
In the case of `Cc1ccc(NC(=O)Cn2sc3ccccc3c2=O)cc1`, the inhibition was 22.1% (active).
Turning to `COc1ccc(CCNS(=O)(=O)c2ccc(F)cc2)cc1OC`, the inhibition is -9.46%.
As for `O=C(COc1ccccc1Cl)Nc1ccc(C(=O)c2ccc(C(=O)O)cc2)cc1`, the inhibition is 2.32%.
Turning to `CCOc1ccc(NC(=O)C/C(C)=N/NC(=O)Cc2cccs2)cc1`, the inhibition was -21.5%.
As to `CCN(CC)S(=O)(=O)c1ccc2[nH]c(=O)cc(C(=O)N(C)C3CCS(=O)(=O)C3)c2c1` (configuration not stated), the inhibition was -6.75%.
Then `CCOC(=O)C1=C(C)Nc2sc(C(=O)c3ccc(Br)cc3)c(N)c2C1c1ccc(C(=O)OC)cc1` (configuration not stated), with 27% (active); and `COC(=O)C1=C(C(=O)c2ccc(C)cc2)C(c2ccccc2)n2nnnc2N1` (configuration not stated), with 2.81%.
Then `O=C1c2cccc3c([N+](=O)[O-])ccc(c23)C(=O)N1CC1CCCO1` (configuration not stated), with 80.1% (active); and `CCSc1nnc(SCC(=O)NNC(=O)c2ccccc2F)s1`, with -9.88%.
With `CC(C)Oc1ccc(C2NC(=O)NC2=O)cc1` (configuration not stated), the inhibition is -8.11%.
On to `O=C(/C=C(O)/C=C/c1ccc(O)cc1)/C=C/c1ccc(O)cc1`, for which the inhibition is 56.9% (active).
Turning to `CC(NC(=O)c1ccc(S(=O)(=O)Nc2ccccc2)cc1)c1ccc(S(N)(=O)=O)cc1` (configuration not stated), the inhibition is 3.07%.
On to `Nc1c(-c2cccc(Cl)c2)cnn1-c1cccc([N+](=O)[O-])c1`, for which the inhibition was -0.26%.
The result for `CCc1nc2ccc(C(=O)NCc3ccc(OC)cc3)cn2c1N(CC)Cc1cccc(Br)c1` reads 6.44%; that for `Cc1ccc(S(=O)(=O)NC(=O)N2CCCN(Cc3ccc(F)cc3)CC2)cc1`, 8.13%; that for `Cc1cccc(NC(=O)c2nc(S(=O)(=O)Cc3ccccc3)ncc2Cl)c1`, 90.3% (active).
Turning to `C=CCn1cc(-c2cccc(C(F)(F)F)c2)cc(C#N)c1=O`, the inhibition is 0.01%.
The result for `O[C@@H]1C[C@H](c2ccccc2)N(Cc2cccs2)C[C@H]1n1cc(C2CC2)nn1` reads -9.47%; that for `CCOc1ccccc1NC(=O)CCS(=O)(=O)c1cccc2nsnc12`, 5.35%.
For the compound `O=C(Nc1ccc(CSc2ccccc2)cc1)c1ccc(CN2CCOCC2)cc1`, the inhibition was -2.26%.
Then `COc1ccc(C(C(=O)NC(C)(C)C)N(C(=O)Cn2nnc3ccccc32)c2ccc(C(C)=O)cc2)cc1O` (configuration not stated), with 1.81%; and `COc1ccc2c(c1OC)C(=O)OC2Nc1nc(-c2ccccc2)cs1` (configuration not stated), with 21.7% (active).
For the compound `O=C(CSc1ncn[nH]1)Nc1nc2c(F)c(F)c(F)cc2s1`, the inhibition was 2.77%.
Turning to `COc1ccc(CN2CCCCC2C)cc1OC` (configuration not stated), the inhibition was -10.3%.
Turning to `Cc1cc(NC(=O)CN2CCC(O)(c3cccc(F)c3)CC2)no1`, the inhibition was -7.88%.
The result for `COc1cc(C)c(C(C)C)cc1S(=O)(=O)n1ccnc1` reads -1.8%; that for `CSc1ccccc1NC(=O)c1cnc2sc(C)cn2c1=O`, -0.62%.
`CCc1cccc(C)c1NS(=O)(=O)c1c(C)nc2sccn2c1=O`: the inhibition is 6.35%.
Consider `O=C(NCCC1=CCCCC1)c1ccc(Cl)c([N+](=O)[O-])c1`, for which the inhibition is -8.9%.
With `Cn1nnnc1SCC(=O)NNC(=O)c1ccc(Br)cc1`, the inhibition was -2.01%.
For the compound `CNC(=S)N/N=C/c1ccc(OCc2ccccc2)c(Br)c1`, the inhibition was 33.9% (active).
On to `CC1=C(C(=O)OC2CCCCC2)C(c2cccnc2)n2ncnc2N1` (configuration not stated), for which the inhibition was 7.46%.
Regarding `COC(C)(C)[C@]12CC(O)(C(C)C)ON1[C@H]1CCCCC1N2O` (some centres not stated), the inhibition is -0.99%.
On to `COc1cc(C=NC2CCCCC2)ccc1O`, for which the inhibition was 0.2%.
Consider `COc1ccccc1CSc1ncc(-c2ccc([N+](=O)[O-])cc2)[nH]1`, for which the inhibition was 29.2% (active).
Then `COCCCN(C(=S)Nc1c(C)cc(C)cc1C)C(C)c1ccncc1` (configuration not stated), with -3.93%.
Regarding `COc1ccc(C2CC(c3cccs3)Nc3nnnn32)cc1` (configuration not stated), the inhibition was -2.81%.
Regarding `O=[N+]([O-])/C=C/c1ccc2c(ccn2Cc2ccccc2)c1`, the inhibition was 87.9% (active).
The result for `c1csc(-c2nnc(COc3ncnc4sccc34)o2)c1` reads 2.97%.
On to `COc1cccc(C(=O)OCc2cc(=O)oc3c(C)c(C)ccc23)c1OC`, for which the inhibition is -0.79%.
As to `CC(C)=CCC/C(C)=C/C(=O)O`, the inhibition was 3.56%.
For `O=C(CCN1C(=O)COc2ccccc21)NCCCN1CCN(c2ccc(F)cc2)CC1`, the inhibition is -5.53%.
As for `Cc1nn(C)c(C)c1C(C)NC(=O)c1ccc(OC2CCN(Cc3ccccn3)CC2)cc1` (configuration not stated), the inhibition was -7.27%.
The result for `O=C(O)CC(Cc1ccccc1)C(=O)Nc1ccc([N+](=O)[O-])cc1` (configuration not stated) reads -1.04%; that for `COc1ccc(C)cc1NC(=S)Nc1ccccc1SC`, -5.8%; that for `COc1ccc(-c2nc3n(c2Br)CCC3)cc1`, -7.99%.
Take `CN(C)CCCNC(=S)N1CCC(c2nc3ccccc3[nH]2)CC1`: the inhibition was -7.82%.
With `CC(C)(C)c1ccc(CCC2OCC(CN3CCOCC3)O2)cc1` (configuration not stated), the inhibition was -4.96%.
Consider `Cc1ccc(S(=O)(=O)Nc2ccc3c(c2)C(=O)N([C@H](C)CO)C[C@@H](C)[C@@H](CN(C)C(=O)Nc2cccc4ccccc24)O3)cc1`, for which the inhibition was -59.7%.
As for `COCCN(C(=O)CSCc1ccc(C)cc1)c1c(N)n(CC(C)C)c(=O)[nH]c1=O`, the inhibition is -4.76%.
On to `C/C(=C/c1ccccc1)C(=O)N1CCN(c2ccccc2)CC1`, for which the inhibition is -2.58%.
Regarding `O[C@H]1CN(Cc2cccs2)[C@@H](c2ccc(Cl)cc2)C[C@@H]1n1cc(C2CC2)nn1`, the inhibition was 5.68%.
On to `COc1ccccc1N1N=C(c2cccs2)CC1c1ccccc1` (configuration not stated), for which the inhibition is 49.9% (active).
Then `CC(C)CC(CO)N1CCN(C(=O)c2ccc(Cl)cc2Cl)CCC1=O` (configuration not stated), with -4.88%.
`COc1ccc(NC(=O)COC(=O)c2n[nH]c3ccccc23)c(OC)c1`: the inhibition was 2.43%.
For `O=C1C(=O)N(c2ccccc2)c2ccccc21`, the inhibition was 9.77%.
Then `Nc1ncnc2c1ncn2[C@@H]1O[C@H](C(=O)NS(=O)(=O)c2c(Cl)nc3sccn23)[C@@H](O)[C@H]1O`, with -5.91%; and `CC1(C)NC(=O)N(CC(=O)Nc2ccc(-c3ccccc3)cc2)C1=O`, with 4.81%; and `O=C1/C(=C\c2ccc([N+](=O)[O-])cc2)CS(=O)(=O)C/C1=C/c1ccc([N+](=O)[O-])cc1`, with 44.6% (active).
As for `C[C@H]1CN([C@@H](C)CO)C(=O)Cc2cc(NC(=O)Cc3ccccc3)ccc2O[C@H]1CN(C)S(=O)(=O)c1cccs1`, the inhibition was -4.34%.
On to `O=C(Nc1ccccc1)C1CC(=O)n2c(nc3ccccc32)N1` (configuration not stated), for which the inhibition is -8.18%.
The result for `COc1cccc(C(=O)NNC(=O)/C=C/c2ccccc2)c1` reads -14.4%; that for `COC(=O)N1CN(C(=O)OC)CN(C(=O)OC)C1`, -12.2%; that for `Cc1ccc(C(=O)N/N=C/c2sc(=O)n(Cc3cccc(C(=O)O)c3)c2Cl)cc1`, -4.49%.
On to `CCN(CC)CCCC(C)n1c2nc(=O)[nH]c(=O)c-2nc2cc(Cl)ccc21` (configuration not stated), for which the inhibition is 31.2% (active).
For `Cc1ccc(S(=O)(=O)N2CCN=C2SCc2c(F)cccc2Cl)cc1`, the inhibition was 4.62%.
As to `Nc1c(C(=O)c2cccs2)sc2nsc(SCCN3CCCCC3)c12`, the inhibition is 37.8% (active).
The result for `O=C(O)/C=C/C(=O)NNc1ccc([N+](=O)[O-])cc1` reads -11.2%; that for `O=C(CS(=O)(=O)Cc1ccccc1)Nc1cccnc1`, -7.99%; that for `O=C1/C(=C/c2cccs2)CCC1C1CCCC1` (configuration not stated), -6.88%.
`O=C(CCc1ccccc1)NCCc1cccs1`: the inhibition is -5.14%.
Turning to `O=C(O)CCC(=O)Nc1ccc(N2CCOCC2)cc1`, the inhibition was -4.21%.
For `OC(CN=c1sc2ccccc2n1CC(O)COc1ccccc1)COc1ccccc1` (configuration not stated), the inhibition was -11.1%.
Turning to `COc1cc2c(cc1OC)C1C(=O)c3cc(OS(C)(=O)=O)c(OC)cc3C1N(C)C2=O` (configuration not stated), the inhibition was 3.51%.
Then `Cc1ccc(C(=O)Nc2c(-c3ccccc3)[nH][nH]c2=O)cc1`, with -2.83%; and `Oc1ccc2ccc3cccc[n+]3c2c1`, with 23.5% (active).
Turning to `O=C(NCc1ccncc1)C1CCN(C(=O)c2cccc(Cl)c2)CC1`, the inhibition was -2.02%.
Consider `O=C(Nc1ccccc1Cl)/C(Cl)=C(\Cl)S(=O)c1ccccc1` (configuration not stated), for which the inhibition was 70.5% (active).
The result for `C[C@H]1CN([C@@H](C)CO)C(=O)c2cc(Br)cnc2O[C@H]1CN(C)S(=O)(=O)c1cccs1` reads -2.32%; that for `Cc1cc(C)c(C)c(S(=O)(=O)Nc2ccc(O)cc2)c1C`, -7.06%.
